Laboratory results published in PubChem BioAssay AID1463 (National Center for Advancing Translational Sciences (NCATS), 2008).
The campaign covered roughly 280,000 compounds. About 2,600 (0.93%) were called active. Where a call stands in place of a potency, no number is given. Inconclusive results (about 8%) are left out. Calls follow the shape of the dose curve; as a rule, active = well fitted curve in the direction sought with a large enough effect; inconclusive = small, poorly fitted or top-dose-only effect; inactive = flat fitted curve, though single readings scatter. Many of the other results were omitted from the sample, so actives are more common in it than they were.
Potency is read from the fitted curve at half-maximal effect; tags tell the direction and shape of the fitted curve or compound fluorescence and quenching.

Assay: Counterscreen qHTS for Inhibitors of Tau Fibril Formation, Fluorescence Polarization; also: nearly all actives have a fitted effect of over 55% in size
Conditions: tau K18 P301L (four-repeat tau fragment) Alexa594 fluorescence, heparin fibrillization; series mostly up to 57.7 µM
Summary of the method: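 Human K18 P301L tau (15 uM unlabeled plus 0.24 uM Alexa 594-labeled, final) in 100 mM sodium acetate pH 7 was mixed with compound and 20 uM heparin and incubated 6 hr at 37 C.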
With CCC(=O)N1CCc2cc(Br)cc(S(=O)(=O)CCC(=O)NCCc3ccc(OC)c(OC)c3)c21 the Potency was “inactive”.
In the case of CSC(=S)N/N=C/c1c[nH]c2ccccc12, the Potency was 12.6 µM [quencher] (active).
In the case of NS(=O)(=O)c1ccc(Nc2nc(-c3ccccc3)cs2)cc1, the Potency was 15.8 µM [quencher] (active).
With Cc1cc(C)cc(NC(=O)CSc2nc3nccnc3c(=O)n2CCc2c[nH]c3ccccc23)c1 the Potency was “inactive”.
With CCOc1ccc(OCC)c(NC(=O)c2c(C)nn(-c3ccccc3)c2-n2cccc2)c1 the Potency was “inactive”.
With CC(=O)Nc1ccc(Nc2c3ccccc3nc3ccccc23)cc1 the Potency was “inactive”.
In the case of O=C(NC(=S)Nc1cccc2c(O)cccc12)c1cccc(Br)c1, the Potency was 11.2 µM [quencher] (active).
For Cc1cccc(NC(=O)c2ccc3nc(C(C)C)oc3c2)c1C, the Potency was “inactive”.
For CCOC(=O)c1[nH]c(C)c(CCC(=O)N2CCN(c3ccccc3)CC2)c1C, the Potency was “inactive”.
For Cc1ccc(C2c3[nH]c4ccccc4c3CCN2C(=O)c2cccc(C)c2)cc1 (centres undefined), the Potency was “inactive”.
For CCOc1cc(C2C(C(=O)Nc3ccc(OC)cc3)=C(C)Nc3nc(SC)nn32)ccc1O (centres undefined), the Potency was “inactive”.
For CNC(=O)c1ccc(NC(=O)c2cccc(C(F)(F)F)c2)cc1, the Potency was “inactive”.
With O=C1Cc2cc(S(=O)(=O)Nc3ccc(OC(F)(F)F)cc3)cc3c2N1CCC3 the Potency was “inactive”.
For Cc1ccc(S(=O)(=O)Nc2nc3ccccc3s2)cc1[N+](=O)[O-], the Potency was “inactive”.
In the case of CCOc1cccc(NC(=O)CSc2ncc(-c3ccc(Cl)cc3)[nH]2)c1, the Potency was 11.2 µM [quencher] (active).
In the case of CCCCN(CC)CCCNC(=O)c1nn(C)c2c1CSc1ccccc1-2, the Potency was “inactive”.
In the case of CCOc1cc(C2C(C(=O)OC(C)C)=C(C)NC3=C2C(=O)CCC3)cc([N+](=O)[O-])c1O (centres undefined), the Potency was “inactive”.
In the case of COc1ccc(/C=N/NC(=O)c2ccc(Cl)cc2)cc1COC(C)=O, the Potency was “inactive”.
With O=C(CCN1c2ccccc2Sc2ccccc21)Nc1ccccc1 the Potency was 11.2 µM [quencher] (active).
With Cn1c(SCC(=O)N2CCCc3ccccc32)ncc(C(=O)Nc2ccc(F)cc2)c1=O the Potency was “inactive”.
With CCc1ccc(NC(=O)c2sc3nc4c(cc3c2N)CN(CC)CC4)cc1 the Potency was 20 µM [quencher] (active).
For COCCNC(=O)Nc1ccc2nc(-c3ccco3)c(-c3ccco3)nc2c1, the Potency was 8.91 µM [quencher] (active).
In the case of Oc1ccc(/C=N/Nc2nc(-c3ccccc3F)nc3ccccc23)c(O)c1, the Potency was 5.01 µM [quencher] (active).
For COc1ccc(/C=N\NC(=O)c2sc(N)nc2C)cc1OC, the Potency was “inactive”.
With Cc1cccc(NC(=S)NCCN(C2CCCCC2)C2CCCC2)c1 the Potency was “inactive”.
With CCn1c(CN2CCC(C)CC2)nc2cc(NC(=O)c3ccccc3[N+](=O)[O-])ccc21 the Potency was “inactive”.
With Cc1cccc(NC(=O)c2cccc(C(F)(F)F)c2)c1 the Potency was “inactive”.
For O=C(Nc1ccncc1)c1cc2ccccc2o1, the Potency was “inactive”.
With CCC1=Nc2cc(C(=O)NCCCOC(C)C)ccc2Sc2ccc(C)cc21 the Potency was “inactive”.
With CCOC(=O)C1=C(C)NC(=O)NC1c1ccccc1 (centres undefined) the Potency was “inactive”.
For CC(C)S(=O)(=O)c1oc(-c2ccc(F)cc2)nc1S(=O)(=O)c1ccc(F)cc1, the Potency was “inactive”.
In the case of CCOC(=O)C1CCCN(C(=O)c2ccc(-n3ccc4ccccc43)s2)C1 (centres undefined), the Potency was “inactive”.
For CC(=O)N1CCc2cc(S(=O)(=O)NC(Cc3ccccc3)C(=O)NCc3ccc(C)cc3)ccc21 (centres undefined), the Potency was “inactive”.
For COc1ccccc1/C=C/c1nc(C#N)c(NC(C)c2ccccc2)o1 (centres undefined), the Potency was 11.2 µM [quencher] (active).
With O=C(Nc1ccc2nccnc2c1)c1ccco1 the Potency was “inactive”.
With COc1ccc2[nH]c3c(c2c1)CCN(C(=O)CCC1CCCC1)C3c1ccc(F)cc1 (centres undefined) the Potency was “inactive”.
With c1ccc2sc(NN=C3CCCC3)nc2c1 the Potency was “inactive”.
In the case of O=C(O)CCC(=O)NCc1ccc2[nH]c3c(c2c1)CCCC3, the Potency was “inactive”.
For COc1ccc(OC)c(CNC(=O)CN2C(=O)CCn3nc(-c4cn(C)c5ccccc45)cc32)c1, the Potency was “inactive”.
For COc1ccc(/C=N/Nc2nc3ccccc3o2)cc1OC, the Potency was “inactive”.
For COc1ccc2nc(Nc3nc(-c4ccncc4)cs3)sc2c1, the Potency was 17.8 µM [quencher] (active).
With COc1ccc(OC)c(NC(=O)C2CCCN(S(=O)(=O)c3ccc4c(c3)CCCC(=O)N4)C2)c1 (centres undefined) the Potency was “inactive”.
In the case of CC(C)(C)c1ccc(C(=O)NCC(c2ccc(Cl)cc2)N2CCOCC2)cc1 (centres undefined), the Potency was “inactive”.
For Cc1cc(NS(=O)(=O)c2ccc3oc(=O)c4ncn(C)c4c3c2)ccc1Br, the Potency was “inactive”.
For Cc1cccc(C2CC(=O)Oc3c2c(=O)n(C)c2ccccc32)c1 (centres undefined), the Potency was “inactive”.
In the case of CC(C)=CCc1c(O)c(CC=C(C)C)c2occ(-c3ccc(O)cc3)c(=O)c2c1O, the Potency was 15.8 µM [quencher] (active).
For CSc1ccc(CCNC(=O)c2cc(C)nc3c2c(C)nn3-c2cccc(F)c2)cc1, the Potency was “inactive”.
For COc1ccc(OC)c(-c2nc(C(N)=O)c3c(n2)n(-c2ccc4c(c2)OCO4)c(=O)n3C)c1, the Potency was “inactive”.
With CCOc1ccc(NC(=O)c2ncoc2-c2ccco2)cc1 the Potency was “inactive”.
For COc1ccc(S(=O)(=O)NC(C)C(=O)Nc2cccc([N+](=O)[O-])c2)cc1 (centres undefined), the Potency was “inactive”.
For COc1ccc(-c2csc(NC(=O)c3ccc(N4C(=O)CCC4=O)cc3)n2)cc1OC, the Potency was “inactive”.
For Cc1ccc(Nc2ccc3cc(S(=O)(=O)N4CCCCC4)ccc3n2)cc1F, the Potency was 7.08 µM [quencher] (active).
In the case of Cc1cc(Nc2cccc(C(F)(F)F)c2)nc2ccc(NC(=O)c3ccc(=O)[nH]c3)cc12, the Potency was 3.55 µM [quencher] (active).
For COc1ccc(NC(=O)c2ccco2)cc1NC(=O)COc1ccc(C)c(C)c1, the Potency was “inactive”.
For CCc1ccc(CN(Cc2ccco2)C(=O)COc2ccc(Cl)c(C)c2)cc1, the Potency was “inactive”.
For COc1ccc(/C=N/NC(=O)Nc2ccc3nsnc3c2)c(OC)c1, the Potency was “inactive”.
With COc1ccc(-c2csc(NC(=O)CCCc3cccs3)n2)cc1 the Potency was “inactive”.
In the case of COc1ccc(-c2c(C)cc3oc(=O)cc(-c4ccccc4)c3c2C)cc1OC, the Potency was “inactive”.
For COc1ccc(NC(=O)Nc2cccc(-c3noc(C)n3)c2)cc1, the Potency was “inactive”.
With CCN(CCCNC(=O)c1ccc(Sc2ccc(C)cc2)c(NC(C)=O)c1)c1cccc(C)c1 the Potency was “inactive”.
In the case of CCCN1CN=C(NS(=O)(=O)c2ccc(NC(C)=O)cc2)NC1, the Potency was “inactive”.
For Cc1cc(C)cc(NC(c2nnc(-c3cccc(F)c3)o2)c2ccc(F)cc2Cl)c1 (centres undefined), the Potency was “inactive”.
In the case of Cn1c(=O)c2c(nc(N/N=C/c3cccs3)n2Cc2ccc(Br)cc2)n(C)c1=O, the Potency was 14.1 µM [quencher] (active).
For Cc1ccc(C(=O)Nc2ccc(C(=O)O)cc2)cc1S(=O)(=O)Nc1ccccc1, the Potency was “inactive”.
